Our source for the displacement values is PubChem BioAssay AID1240 (Sanford-Burnham Center for Chemical Genomics, 2008).

Hit rate of the full screen: of about 50,000 compounds, about 800 (1.6%) showed an effect of 50% or more. Many of the other results were omitted from the sample, so strong results are more common in it than they were.

Chain of Bcl-2-like protein 10 (Homo sapiens) (Q9HD36 whole entry, looked up): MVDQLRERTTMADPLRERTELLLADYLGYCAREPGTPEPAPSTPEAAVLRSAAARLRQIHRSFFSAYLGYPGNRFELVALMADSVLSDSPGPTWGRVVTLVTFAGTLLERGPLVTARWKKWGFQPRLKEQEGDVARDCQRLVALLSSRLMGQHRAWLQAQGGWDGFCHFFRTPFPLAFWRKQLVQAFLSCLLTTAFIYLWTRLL

This assay concerns the target Bcl-2-like protein 10 (Homo sapiens) (UniProt Q9HD36). Kind of assay: Phenotype converters, Bcl-B/TR3 peptide binding displacement, primary biochemical FP (AID 1240).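 Note: 0% = Bcl-B with tracer peptide and DMSO and 100% = tracer peptide lacking Bcl-B.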 As to conditions: GST-Bcl-B / FITC-TR3 peptide fluorescence polarization; stronger effect = higher value; compound at 3.75 mg/L. On the technique in general: Fluorescence polarisation rises when a labelled molecule tumbles more slowly, as on binding a larger partner.
On to `Cc1occc1C(=O)Nc1ccc(C(=O)O)cc1`, for which the displacement was -1.9%.

For the compound `CC(C)(C)OC(=O)C1C(=O)CC(C)(O)C(C(=O)OC(C)(C)C)C1c1ccccc1` (configuration not stated), the displacement is -1.3%. The same measure for `COc1ccccc1/C=C/C(=O)c1ccc(F)cc1`: -0.2%; for `CN(C)c1ccc(/C=N/NC(=O)CNC(=O)c2ccc(F)cc2)cc1`: 2.3%; for `CC(=O)N1CCN(c2ccc(C(=O)c3ccccc3)cc2F)CC1`: 0.4%. Take `Brc1ccc(Nc2nc(-c3ccncc3)nc3ccccc23)cc1`: the displacement came out at 44.4%. For `Cc1ccccc1N1C(=O)NC(=O)/C(=C/c2cn(CC(=O)Nc3ccccc3)c3ccccc23)C1=O`, the displacement amounted to 53.6%. In the case of `COc1ccccc1N1C(=O)c2cccc3c(N(C)C)ccc(c23)C1=O`, the displacement came out at 42.1%. As to `O=C(O)C(Cc1ccccc1)n1c(O)c(/C=C2\C=Nc3ccccc32)sc1=S` (configuration not stated), the displacement came to -2.3%. The same measure for `CCOc1cc(/C=C2\SC(=S)N(CC(C)C)C2=O)ccc1O`: 15.9%; for `CCc1c(C)nc(N)nc1N1CCCC1`: 13.1%; for `CCCCNc1cc(=O)n(C)c(=O)n1C`: 6.5%. In the case of `CCOc1ccc(C(=O)Nc2cccc3nsnc23)cc1Cl`, the displacement amounted to 30.9%.

Consider `O=C(Nc1ccc(-c2nc3ncccc3o2)cc1)c1ccc(Br)o1`, for which the displacement is -1.9%. To `O=C1NC(=Nc2cccc(O)c2)S/C1=C\c1cccc(O)c1` belongs 1.9%. As to `Cc1ccccc1NC(=O)c1ccc2ccccc2n1`, the displacement is -3.8%. Turning to `CCC(C(=O)Nc1cc(C(=O)OC)ccc1C(=O)OC)c1ccccc1` (configuration not stated), the displacement stood at 5%. Regarding `NS(=O)(=O)c1cccc(NC(=O)c2cccs2)c1`, the displacement is 1.4%. On to `CC(=O)Nc1nonc1-c1nc2ccccc2n1Cc1ccc(C(C)(C)C)cc1`, for which the displacement came out at 52.2%. On to `O=C(Nc1ccccc1F)c1ccc(CSc2ccc(Cl)cc2)cc1`, for which the displacement came to 6%.

Turning to `CCOC(=O)C1=C(O)/C(=C/c2cccnc2)SC1=Nc1ccc(C)cc1`, the displacement is 14.8%.

Turning to `CCOC(=O)C1=C(C)N=c2s/c(=C\c3cc(Br)c(O)c(OC)c3)c(=O)n2C1c1ccc(OC)c(OC)c1` (configuration not stated), the displacement was -85.1%.

For the compound `COc1ccc(-n2c(O)c(C=NCc3ccc(F)cc3)c(=O)[nH]c2=O)cc1`, the displacement is 12.4%. To `Cc1[nH]c2ccccc2c1/C=N/NC(=O)c1cccc([N+](=O)[O-])c1` belongs 0.7%. Turning to `COc1ccc(CCN2C(=O)/C(=C\c3ccc(C(C)C)cc3)SC2=S)cc1OC`, the displacement was -0.4%.

For `N#C/C(=C/c1ccco1)c1nc(-c2cc3ccccc3oc2=O)cs1`, the displacement was -1.2%. Take `C=CCN1C(=O)/C(=C\c2ccc(-c3ccc(F)c(Cl)c3)o2)SC1=S`: the displacement amounted to 39.4%.

With `CCc1cccc(C)c1NC1C=CS(=O)(=O)C1` (configuration not stated), the displacement is 52.3%. Regarding `Clc1ccccc1-c1nnc(-c2ccc(-c3ccccc3)cc2)o1`, the displacement stood at 5.2%. The same measure for `O=C1NC(=O)C(=Cc2ccc(-c3cc(Cl)c([N+](=O)[O-])cc3Cl)o2)C(=O)N1`: 81.2%.

`CCOC(=O)c1ccc(N/C=C/C(=O)c2ccc(Cl)cc2)cc1`: the displacement worked out at 59.8%. `COc1ccc(Br)cc1C(=O)Nc1ccc2oc(-c3ccccc3)nc2c1`: the displacement was found to be -2.9%. Consider `Clc1ccccc1C=NN1CCN(Cc2ccccc2Cl)CC1`, for which the displacement was -2.4%. Consider `COc1ccc(C=C2C(=O)N(c3ccccc3)C(=S)N(c3ccccc3)C2=O)c(OC)c1`, for which the displacement was 10.9%.

In the case of `Cc1cc(C)nc(SCC(=O)NN=C2CCCCCC2)n1`, the displacement was 3.9%. In the case of `COC(=O)c1cc(C(=O)Nc2ncccc2C)cc([N+](=O)[O-])c1`, the displacement was 55.2%.

On to `NC(=S)N/N=C/c1cccn1-c1ccc([N+](=O)[O-])cc1`, for which the displacement was -1%. Regarding `CCOC(=O)c1c(NC(C)=O)sc2cc(C(C)(C)C)ccc12`, the displacement was determined as -4.1%.

On to `O=C(C1=C(O)C(=O)N(c2nncs2)C1c1cccc([N+](=O)[O-])c1)c1cccs1` (configuration not stated), for which the displacement amounted to 7.1%. For `O=C(NC(=S)Nc1ccc(N2CCCCC2)c(Cl)c1)c1ccco1`, the displacement was -7.1%. To `CCOC(=O)c1c(-c2ccccc2)oc2ccc(OC(=O)C(C)(C)C)cc12` belongs 10.8%; to `CC(=O)c1cccc(NC(=O)/C(=C\c2ccc(Br)cc2)NC(=O)c2ccc(C)cc2)c1`, 2.4%; to `O=C1CS/C(=N/N=C/c2c3ccccc3cc3ccccc23)N1`, -1.8%. With `Cc1ccc(/C=N/NS(=O)(=O)c2ccc(C)cc2)cc1`, the displacement stood at 8%. For the compound `CCc1ccccc1NC(=O)/C(C#N)=C\c1ccc(Sc2ccccc2)o1`, the displacement was -12.2%. Regarding `Cc1cccc(-n2c(C)cc(C=C3C(=O)c4ccccc4C3=O)c2C)c1`, the displacement was found to be 138%.

As for `N#Cc1ccccc1NC(=O)c1ccc(-c2ccccc2)cc1`, the displacement amounted to 12.6%.

Consider `O=C(CCCN1C(=O)/C(=C/c2ccccc2)SC1=S)Nc1ccccc1C(=O)O`, for which the displacement is 2%.

Turning to `COC(=O)C1=NN(C(=O)c2ccccc2)C(O)(C(C)(C)C)C1` (configuration not stated), the displacement was determined as -3.6%. In the case of `O=c1c2ccccc2nc(/C=C/c2cccc([N+](=O)[O-])c2)n1-c1cccc2ccccc12`, the displacement stood at 5%. `Cc1ccc([N+](=O)[O-])cc1-c1ccc(/C=C2\C(=O)NC(=O)N(c3ccc(Cl)cc3)C2=O)o1`: the displacement was 6.8%.

As for `CCCC(=O)Nc1ccc2c(c1)Cc1ccccc1-2`, the displacement came to -1.1%. For `COc1ccccc1NC(=O)CSc1ncn[nH]1`, the displacement was 2.5%. `CSc1ccccc1NC(=O)c1ccc([N+](=O)[O-])cc1`: the displacement is 10.7%.

Regarding `CCOC(=O)CONC(=NCc1ccccc1)c1nonc1N`, the displacement came to 3.6%. To `O=C(CSc1nnc(-c2ccco2)n1-c1ccccc1)CSc1nnc(-c2ccco2)n1-c1ccccc1` belongs 15.9%; to `CC(=O)Nc1ccc(/C=C(/C#N)C(=O)NCc2ccco2)cc1`, 9.4%. As for `O=C1OC(c2cccc(Cl)c2)=N/C1=C\c1ccc(OC(=O)c2cccc([N+](=O)[O-])c2)cc1`, the displacement turned out to be 71.9%. Consider `Cc1ccc([N+](=O)[O-])cc1NC(=O)CCCOc1ccccc1`, for which the displacement is 8.1%. Take `O=C(CCN1C(=O)/C(=C/c2cccs2)SC1=S)Nc1cccnc1`: the displacement was found to be 135%. In the case of `CCn1c2ccccc2c2cc(C=Nc3ccccc3C(=O)Nc3ccccc3)ccc21`, the displacement is -5.9%. Take `Cc1ccc(-c2nc(N/N=C/c3ccccc3O)c3ccccc3n2)cc1`: the displacement was 76.2%. For `CN1C(=O)NC(=O)/C(=C/c2cccn2-c2cccc([N+](=O)[O-])c2)C1=O`, the displacement amounted to 115%.

On to `CC1=C(C(=O)OCCc2ccccc2)C(c2ccccc2OCc2ccccc2)C2=C(CCCC2=O)N1` (configuration not stated), for which the displacement is -6%. The same measure for `CC(=O)N(c1ccccc1)c1c(F)c(F)c(F)c(F)c1F`: -8.8%. Take `CC1(C)CC(NCC(=O)OC2CCCCC2)CC(C)(C)N1`: the displacement was 12.1%. For the compound `C/C(=C\C(=O)c1ccc(C)cc1)Nc1ccc(I)cc1`, the displacement turned out to be 7.2%.

For the compound `CCOc1ccc(N2C(=O)S/C(=C\c3ccc(C)cc3)C2=O)cc1`, the displacement came to -5.8%. The same measure for `CCn1cc(/C=C2\C(=O)NC(=O)N(c3ccccc3)C2=O)c2ccccc21`: 25.2%. For `COc1ccc(Cl)cc1C(=O)Nc1ccc(C)cc1C`, the displacement worked out at 10.1%. To `Cc1cc(C=C2C(=O)NC(=O)NC2=O)c(C)n1-c1ccc(F)cc1` belongs 4.7%.

For `O=C1NC(=O)N(c2ccc(Cl)cc2)C(=O)/C1=C\c1ccc(N2CCCC2)cc1`, the displacement is 71.4%. To `COc1ccc(/C=C2/C(=N)N3N=C(C(C)C)SC3=NC2=O)cc1OC` belongs 133%; to `CC(C)(C)c1ccc(/C=C2\NC(=S)NC2=O)cc1`, -20.2%. To `Cc1ccc(-c2csc(-c3cc4cc([N+](=O)[O-])ccc4oc3=O)n2)cc1` belongs -7.9%. The same measure for `COc1ccc(C2CC(c3ccc(F)cc3)=NN2c2cccc(F)c2)cc1OC` (configuration not stated): -6.2%. Take `C/C(=C\C(=O)c1ccc(Cl)cc1)Nc1ccc(Br)c(C)c1`: the displacement is 4.4%. Regarding `COc1ccc(OC)c(N(CC(=O)N/N=C/c2ccc(OC3CSC3)cc2)S(=O)(=O)c2ccccc2)c1`, the displacement is 7.5%.

As for `Nc1nonc1N=Cc1cc(Br)ccc1O`, the displacement was -12.8%. Take `COc1cc(/C=C2\SC(=S)N(c3ccc(F)cc3)C2=O)cc(OC)c1OC`: the displacement was 3.3%. As to `O=C(O)CCC(=O)Nc1ccc(CC(=O)O)cc1`, the displacement came to 21.4%.

For the compound `O=C1NC(=O)N(c2ccc(Cl)cc2)C(=O)/C1=C/c1ccsc1`, the displacement turned out to be -24.1%.

For `CCc1ccc(S(=O)(=O)Nc2ccccc2OC)cc1`, the displacement is 13.8%.

Turning to `Cc1ccsc1/C=C1/SC(N2CCCC2)=NC1=O`, the displacement was 1.4%. In the case of `CC(Sc1nnc(N)s1)c1ccccc1` (configuration not stated), the displacement is 5.2%. In the case of `O=C(CC1S/C(=N\N=C\c2cccs2)NC1=O)Nc1ccc(Cl)c(Cl)c1` (configuration not stated), the displacement came to 7.8%. Consider `O=C1OC(c2cccs2)=N/C1=C\c1cccc(Cl)c1Cl`, for which the displacement was found to be 29.5%. For `COc1ccc(-c2csc(/C(C#N)=C\c3sccc3C)n2)cc1`, the displacement stood at 1.8%. Consider `O=C(CC1Nc2ccccc2NC1=O)Nc1ccc(Br)cc1` (configuration not stated), for which the displacement came out at -5.1%. Turning to `C=C(C)COc1ccc2cc(-c3nc4ccccc4s3)c(=O)oc2c1`, the displacement amounted to 66.5%. `COc1ccc(C(=O)Nc2cccc(NC(=O)c3ccc(F)cc3)c2)cc1Br`: the displacement is 2.2%. As to `COC(=O)c1ccc(-n2ncnc2-c2ccc(Br)cc2)cc1`, the displacement is -5.4%. For `Cc1ccc2nsnc2c1NC(=O)c1ccc(-c2ccc([N+](=O)[O-])cc2)o1`, the displacement is 16.6%. Turning to `Fc1ccc(-c2ccc(/C=N/n3cnnc3)o2)cc1`, the displacement amounted to 7.8%. The same measure for `O=C1N/C(=N\N=C\c2ccccc2O)SC1Cc1ccc(Cl)cc1` (configuration not stated): 8.7%; for `Cc1cc(/C=C2/NC(=S)NC2=O)c(C)n1-c1cccc(Cl)c1`: -12.9%.

`COC(=O)C1=CNC=C(C(=O)OC)C1c1cccc(OCc2ccccc2)c1`: the displacement is 1.2%. Regarding `Cc1cc(C=C2C(=O)NC(=O)NC2=O)c(-c2ccccc2)n1-c1ccccc1`, the displacement is 150%. In the case of `CCc1ccccc1NC(=O)c1cncc(Br)c1`, the displacement came out at 5.4%.

In the case of `O=S(=O)(Nc1ccc(O)cc1)c1cc(Cl)ccc1Cl`, the displacement came out at -0.2%.

Regarding `NC(=O)c1ccccc1NC(=O)c1ccc(I)cc1`, the displacement was 7.7%.

`O=C1NC(=O)N(c2ccccc2)C(=O)/C1=C\c1ccc(-c2ccc(F)cc2)o1`: the displacement turned out to be 137%. In the case of `CN(C)c1ccnc2sc(C(=O)c3ccc(Br)cc3)c(N)c12`, the displacement was 10%.

As for `Cc1ccc(OCC(=O)N/N=C\c2ccc(-c3ccc([N+](=O)[O-])cc3)o2)cc1`, the displacement stood at 116%. As to `CN(C)Cc1c(O)ccc2cc(-c3nc4ccccc4s3)c(=O)oc12`, the displacement turned out to be 110%. Consider `N#Cc1c(NCc2ccccc2)ncc2c1Nc1ccccc1C2`, for which the displacement was determined as 112%. To `CCOc1cc(C(=S)N2CCOCC2)ccc1OC(=O)c1cccc([N+](=O)[O-])c1` belongs 8.7%; to `O=C1NCC(c2ccccc2)C1C(=O)N/N=C\c1cc([N+](=O)[O-])cc(Br)c1O` (configuration not stated), 5.6%. `O=C(c1ccc(Br)cc1)N1CCN(c2nc3ccc([N+](=O)[O-])cc3s2)CC1`: the displacement came to 3.2%. Consider `COc1ccc(C2=N/C(=C/c3ccc(F)cc3)C(=O)N2c2ccc(O)cc2)cc1`, for which the displacement was 9%. Regarding `O=C(Nc1ccc2nc3c4ccccc4c4ccccc4c3nc2c1)N1CCOCC1`, the displacement is 77.1%. As for `Cc1cc(C)nc(NS(=O)(=O)c2ccc(NC(=O)CSc3ncn[nH]3)cc2)n1`, the displacement was determined as 5.3%.
